Assay [1] in a line: antimalarial activity against Dd2 strain (AID 2302;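 active = growth inhibition above 50% at the single 2 µM test dose, taken to imply half-maximal potency below 2 µM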;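 also: 0% = DMSO untreated growth and 100% = chloroquine plus artemisinin killed control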). The conditions noted are these: P. falciparum Dd2 in RBCs, LDH growth readout, 72 h; at 2 µM; hits give high values.
A short description of assay [2]: human hepatoma cell viability loss – ATP luminescence, cytotoxicity control for P. falciparum antimalarial project, primary screen (AID 2303;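 active = inhibition above 50%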;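 also: 0% = DMSO wells and 100% = digitonin-killed cells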). The conditions noted are these: HepG2 viability, 24-48 h, at 10 µM, hits give high values.
Assay [3] addresses L-lactate dehydrogenase (Plasmodium falciparum (isolate CDC / Honduras)) (UniProt Q27743). The assay can be described thus: PfLDH activity inhibition – cell lysate, 3D7 strain, counter-screen for P. falciparum growth inhibition project (AID 2304).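 Also: 0% = vehicle and 100% = reference inhibitor.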 The conditions noted are these: P. falciparum 3D7 crude extract, LDH APAD/NBT absorbance; at 2 µM; hits give high values. A general note: A counterscreen serves to expose hits that act by an unwanted route or on another target.

A short description of assay [4]: inhibition of 3D7 malaria parasite growth – strain 3D7 (AID 2306).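 Also: 0% = DMSO wells and 100% = chloroquine plus artemisinin control wells.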 The conditions noted are these: P. falciparum 3D7 erythrocytic growth, LDH absorbance, 72 h; at 2 µM; hits give high values.
Assay [5] deals with Calcium-dependent protein kinase 1 (Plasmodium falciparum (isolate 3D7)) (UniProt P62344). The assay can be described thus: PfCDPK1 kinase inhibitors, biochemical, TCAMS library (AID 1159585; cut-off not given, nearly all actives have IC50 up to about 0.98 µM;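 also: inhibitors leave more ATP so luminescence rises with inhibition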). To be noted: recombinant PfCDPK1, Kinase-Glo ATP depletion luminescence. (In general: Kinase-Glo reads ATP consumption through a luciferase reaction.)
Sequence of Calcium-dependent protein kinase 1 (Plasmodium falciparum (isolate 3D7)) (P62344 whole entry, looked up): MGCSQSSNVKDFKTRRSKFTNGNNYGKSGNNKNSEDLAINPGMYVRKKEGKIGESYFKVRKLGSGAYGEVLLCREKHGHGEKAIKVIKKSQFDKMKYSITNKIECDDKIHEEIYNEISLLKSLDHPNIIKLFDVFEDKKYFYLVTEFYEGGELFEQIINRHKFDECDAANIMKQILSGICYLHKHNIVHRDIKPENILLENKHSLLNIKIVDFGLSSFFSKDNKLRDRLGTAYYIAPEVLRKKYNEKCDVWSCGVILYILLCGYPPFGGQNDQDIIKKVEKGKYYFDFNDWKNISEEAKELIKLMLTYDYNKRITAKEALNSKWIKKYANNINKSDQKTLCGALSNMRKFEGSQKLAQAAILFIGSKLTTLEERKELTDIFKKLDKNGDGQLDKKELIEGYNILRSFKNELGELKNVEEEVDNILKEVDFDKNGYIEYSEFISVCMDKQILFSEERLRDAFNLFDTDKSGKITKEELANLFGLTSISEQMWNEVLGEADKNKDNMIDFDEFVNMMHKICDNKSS
Assay [6] addresses Plasmodium falciparum protein kinase 6 (PK6, PF3D7_1337100) (UniProt Q8IDW1). The assay can be described thus: PfPK6 kinase inhibitors, biochemical, TCAMS library (AID 1159586). To be noted: recombinant PfPK6, Kinase-Glo ATP depletion luminescence.
The target of assay [7] is Protein kinase 7 (PK7), Plasmodium falciparum 3D7 (PF3D7_0213400) (UniProt Q7YTF7). The assay can be described thus: inhibition of Plasmodium PK7 catalytic activity – biochemical, TCAMS antimalarial set, Kinase-Glo luminescence (AID 1159587). To be noted: recombinant PfPK7, Kinase-Glo ATP depletion luminescence.
Sequence of Protein kinase 7 (PK7), Plasmodium falciparum 3D7 (PF3D7_0213400) (Q7YTF7 1-343): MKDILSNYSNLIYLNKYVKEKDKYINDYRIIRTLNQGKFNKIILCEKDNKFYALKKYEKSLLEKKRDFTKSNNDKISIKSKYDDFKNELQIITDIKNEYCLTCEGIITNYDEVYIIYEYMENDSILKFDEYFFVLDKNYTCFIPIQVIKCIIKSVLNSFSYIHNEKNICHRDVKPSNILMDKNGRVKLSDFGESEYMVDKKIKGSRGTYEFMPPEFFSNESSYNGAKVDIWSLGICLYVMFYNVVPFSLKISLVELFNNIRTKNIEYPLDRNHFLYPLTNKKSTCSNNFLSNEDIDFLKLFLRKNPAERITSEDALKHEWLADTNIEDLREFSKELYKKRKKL
Assay [8] deals with Calcium-dependent protein kinase 4 (Plasmodium falciparum (isolate 3D7)) (UniProt Q8IBS5). The assay can be described thus: PfCDPK4 kinase inhibitors, biochemical, TCAMS library (AID 1159588; cut-off not given, nearly all actives have IC50 up to about 0.91 µM). The conditions noted are these: recombinant PfCDPK4, Kinase-Glo ATP depletion luminescence.
Sequence of Calcium-dependent protein kinase 4 (Plasmodium falciparum (isolate 3D7)) (Q8IBS5 whole entry, looked up): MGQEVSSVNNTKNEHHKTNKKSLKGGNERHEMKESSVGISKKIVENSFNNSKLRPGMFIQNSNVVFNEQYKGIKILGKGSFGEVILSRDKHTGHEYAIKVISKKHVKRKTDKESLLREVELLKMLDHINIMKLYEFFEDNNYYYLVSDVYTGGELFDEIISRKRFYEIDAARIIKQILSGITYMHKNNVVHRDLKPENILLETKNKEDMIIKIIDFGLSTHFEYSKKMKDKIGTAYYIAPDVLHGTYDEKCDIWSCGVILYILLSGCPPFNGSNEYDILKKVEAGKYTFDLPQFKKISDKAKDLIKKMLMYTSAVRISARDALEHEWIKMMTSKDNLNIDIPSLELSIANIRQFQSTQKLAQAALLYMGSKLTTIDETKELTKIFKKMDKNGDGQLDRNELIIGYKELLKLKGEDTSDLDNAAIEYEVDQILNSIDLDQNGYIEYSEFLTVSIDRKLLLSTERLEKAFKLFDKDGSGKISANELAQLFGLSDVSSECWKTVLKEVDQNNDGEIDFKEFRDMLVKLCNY

Unmarked numbers belong to inactive results. For some of these results: Measured potencies and affinities stand elsewhere. Active and inactive are the calls of the source. Unless noted, no rule for the calls is given here.

Sequence of L-lactate dehydrogenase (Plasmodium falciparum (isolate CDC / Honduras)) (Q27743 whole entry, looked up): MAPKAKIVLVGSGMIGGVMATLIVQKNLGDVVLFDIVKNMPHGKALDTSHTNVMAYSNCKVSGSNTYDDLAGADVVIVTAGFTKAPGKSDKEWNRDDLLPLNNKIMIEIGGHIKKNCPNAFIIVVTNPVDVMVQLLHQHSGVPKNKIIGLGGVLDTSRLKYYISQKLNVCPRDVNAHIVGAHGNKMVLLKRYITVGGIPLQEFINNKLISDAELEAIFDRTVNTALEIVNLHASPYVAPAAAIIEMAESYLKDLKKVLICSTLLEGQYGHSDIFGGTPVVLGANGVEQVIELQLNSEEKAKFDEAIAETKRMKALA
Sequence of Plasmodium falciparum protein kinase 6 (PK6, PF3D7_1337100) (Q8IDW1 1-305): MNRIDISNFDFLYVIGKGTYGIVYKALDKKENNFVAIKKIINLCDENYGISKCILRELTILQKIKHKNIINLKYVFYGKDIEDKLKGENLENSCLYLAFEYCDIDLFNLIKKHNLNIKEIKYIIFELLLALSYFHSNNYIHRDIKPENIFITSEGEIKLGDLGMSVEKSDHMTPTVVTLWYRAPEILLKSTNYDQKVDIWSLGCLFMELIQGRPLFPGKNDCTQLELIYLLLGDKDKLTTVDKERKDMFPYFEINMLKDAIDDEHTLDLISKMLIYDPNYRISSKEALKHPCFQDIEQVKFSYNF

As usually defined, the inhibition is the drop in the measured response relative to a control, in per cent. Take `COc1ccc(-c2cnc(NCc3ccccc3)nc2)cc1CNC1CCN(C)CC1`: the growth inhibition is 64% (active) in assay [1] and 96% (active) in assay [4]. In addition, the figures for the inhibition in assay [2] and in assay [3] were 19% and 1%, respectively. Besides, the result in assay [5], in assay [6], in assay [7] and in assay [8] was inactive.
Consider `CCOc1ccc(C(=O)N2CCOC(CCN3CCC(c4ccccc4)CC3)(c3ccc(Cl)c(Cl)c3)C2)cc1` (stereo not given), for which the growth inhibition in assay [1] is 71% (active); in assay [4], 88% (active). Besides, the figures for the inhibition in assay [2] and in assay [3] were 14% and 8%, respectively. Further, the result in assay [5], in assay [6], in assay [7] and in assay [8] was inactive.
As to `COC(=O)c1ccc2c(-c3nc4ccc(OC)cc4[nH]3)c[nH]c2c1`, the growth inhibition in assay [1] was 31%; in assay [4], 95% (active). In addition, the figures for the inhibition in assay [2] and in assay [3] were 0% and 5%, respectively. Also, the outcome in assay [5], in assay [6], in assay [7] and in assay [8] was inactive.
For `Cc1nc(N/C=C/c2ccc(O)cc2)cc(N2CCCC2)n1`, the growth inhibition was 54% (active) in assay [1] and 93% (active) in assay [4]. Besides, the inhibition in assay [2] was -11%; in assay [3], -2%. Besides, the outcome in assay [5], in assay [6], in assay [7] and in assay [8] was inactive.
For the molecule `C[C@H]1CN(Cc2cccc(-c3cc(CNC(=O)c4cccc(C(=O)c5ccc(Cl)c(Cl)c5)c4)ccc3F)c2)CCN1`, the growth inhibition is 42% in assay [1] and 85% (active) in assay [4]. Further, the inhibition in assay [2] is 40%; in assay [3], 2%. Also, the outcome in assay [5], in assay [6], in assay [7] and in assay [8] was inactive.
Turning to `O=C(NC1CC1)c1ccc(N2CCCC(COc3ccccc3F)C2)nc1` (stereo not given), the values for the growth inhibition in assay [1] and in assay [4] were 92% (active) and 87% (active), respectively. For the same molecule, the inhibition in assay [2] was 8%; in assay [3], -2%. Moreover, the result in assay [5], in assay [6], in assay [7] and in assay [8] was inactive.
For `O=C(/C=C/c1ccc(C(F)(F)F)cc1)NCCCCCN1CCC(c2c[nH]c3ccccc23)CC1`, the growth inhibition in assay [1] was 22%; in assay [4], 101% (active). The figures for the inhibition in assay [2] and in assay [3] were 96% (active) and 1%, respectively. The outcome in assay [5], in assay [6], in assay [7] and in assay [8] was inactive.
`Cc1ccc(/C=C/C(=O)NC2CCC(N3CCC(c4ccccc4C)CC3)CC2)cc1C` (stereo not given): the growth inhibition in assay [1] was 43%; in assay [4], 100% (active). The figures for the inhibition in assay [2] and in assay [3] were 12% and -3%, respectively. In addition, the outcome in assay [5], in assay [6], in assay [7] and in assay [8] was inactive.
In the case of `O=C(c1ccc(O)c(-c2cc(Cl)cc(Cl)c2)c1)N(CCO)CCO`, the growth inhibition is 62% (active) in assay [1] and 94% (active) in assay [4]. For the same molecule, the results for the inhibition in assay [2] and in assay [3] were 1% and -9%, respectively. The result in assay [5], in assay [6], in assay [7] and in assay [8] was inactive.
For `O=C(NC1CCCCN(Cc2ccccc2O)C1)c1ccc(Cl)c(Cl)c1` (stereo not given), the growth inhibition in assay [1] and in assay [4] was 96% (active) in each case. The inhibition in assay [2] was -7%; in assay [3], -1%. The outcome in assay [5], in assay [6], in assay [7] and in assay [8] was inactive.
For `COc1ccc2nccc(N(C)CC3(O)CCN(CCc4ccc5c(c4)NC(=O)CS5)CC3)c2n1`, the growth inhibition in assay [1] is 67% (active); in assay [4] it was 91% (active). The inhibition is 10% in assay [2] and 1% in assay [3]. Also, the result in assay [5], in assay [6], in assay [7] and in assay [8] was inactive.
With `COc1ccc(OC)c(-c2ccc(=O)n(CC(=O)Nc3cccc4ccccc34)n2)c1`, the growth inhibition in assay [1] was 95% (active); in assay [4], 101% (active). Besides, the inhibition in assay [2] was -9%; in assay [3], 3%. Also, the outcome in assay [5], in assay [6], in assay [7] and in assay [8] was inactive.
For `COc1ccc2ccccc2c1CCCCN1CCN(CC(c2ccc(F)cc2)N2CCN(C(C)C)CC2)CC1` (stereo not given), the growth inhibition in assay [1] is 83% (active); in assay [4], 100% (active). Further, the inhibition in assay [2] was 92% (active); in assay [3] it was 2%. In addition, the result in assay [5], in assay [6], in assay [7] and in assay [8] was inactive.
Consider `CCN(CC)CCN(Cc1ccc(-c2ccc(C(F)(F)F)cc2)cc1)C(=O)Cn1c(CCc2ccc(F)c(C#N)c2)nc(=O)c2ccccc21`, for which the growth inhibition in assay [1] is 55% (active); in assay [4] it was 98% (active). Also, the figures for the inhibition in assay [2] and in assay [3] were 18% and -2%, respectively. Further, the outcome in assay [5], in assay [6], in assay [7] and in assay [8] was inactive.
Regarding `c1ccc(CN2CCC(NCc3ccccc3-c3ccc(CNC4CCCC4)cc3)CC2)cc1`, the growth inhibition in assay [1] is 33%; in assay [4], 102% (active). Further, the results for the inhibition in assay [2] and in assay [3] were 38% and 1%, respectively. The result in assay [5], in assay [6], in assay [7] and in assay [8] was inactive.
Consider `COc1ccc2ncc(F)c(NC(=O)C3CCC(NCc4cc5cc(F)cc(F)c5[nH]4)CC3)c2n1` (stereo not given), for which the figures for the growth inhibition in assay [1] and in assay [4] were 15% and 95% (active), respectively. Also, the inhibition in assay [2] is 18%; in assay [3], 2%. The result in assay [5], in assay [6], in assay [7] and in assay [8] was inactive.
For `O=C(NCCCCCN1CCCN(C(=O)Nc2ccc(F)c(C(F)(F)F)c2)CC1)[C@@H]1C[C@H]1c1ccc(Cl)c(Cl)c1`, the growth inhibition in assay [1] was 1%; in assay [4], 90% (active). Also, the inhibition in assay [2] was 61% (active); in assay [3], 2%. Moreover, the outcome in assay [5], in assay [6], in assay [7] and in assay [8] was inactive.
`Cc1ccc(Nc2nccc(NCC(O)c3ccc(C(F)(F)F)cc3)n2)cc1` (stereo not given): the growth inhibition in assay [1] and in assay [4] was 100% (active) in each case. Moreover, the results for the inhibition in assay [2] and in assay [3] were 53% (active) and -7%, respectively. The outcome in assay [5], in assay [6], in assay [7] and in assay [8] was inactive.
As to `COc1c(Br)cc(Br)cc1C(C)=O`, the values for the growth inhibition in assay [1] and in assay [4] were -2% and 95% (active), respectively. For the same molecule, the inhibition was 3% in assay [2] and 1% in assay [3]. Moreover, the result in assay [5], in assay [6], in assay [7] and in assay [8] was inactive.
Regarding `O=C(Cc1ccccc1)NC(Nc1ccc([N+](=O)[O-])cc1)C(Cl)(Cl)Cl` (stereo not given), the growth inhibition in assay [1] was 100% (active); in assay [4], 99% (active). In addition, the inhibition is 21% in assay [2] and 1% in assay [3]. Moreover, the outcome in assay [5], in assay [6], in assay [7] and in assay [8] was inactive.

(Values after PubChem BioAssay.)
